Assay results published in PubChem BioAssay.

Experiment: E. coli DRC41 culture turbidity changes, primary screen, E. coli filamentation inducer project, strain DRC41, OD650, 48 h (AID 1152);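 further: E. coli MC1000 strain DRC41 lacking acrAB efflux pump and sulA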
Details: E. coli DRC41 (acrAB sulA), higher = more signal, called active from +8 up or from −8 down

z-score, inactive:
[N-]=[N+]=NCc1ccccc1[C@@H]1OC(c2ccc(OCCCO)cc2)=N[C@]1(CCS(=O)(=O)c1ccccc1)C(=O)O -0.0791
CC1CC/C=C\[C@H]2OC34C=CCN(c5ccc(Cl)cc5)C(=O)[C@H]3N(C(C)CO)C(=O)[C@]4(C)C2C(=O)O1 (stereo not given in full) 0.346
C=CC[C@]1(C(=O)N2CCCCC2)N=C(c2ccc(OCCCO)cc2)O[C@H]1c1ccccc1CN=[N+]=[N-] 0.678
COc1ccc([Si](C)(C)[C@H]2[C@H](CC(=O)N3CCC[C@H]3CO)O[C@@]3(C(=O)N(Cc4ccc(N5CCOC5=O)cc4)c4ccccc43)[C@@H]2C)cc1 0.397
Cc1cc(C)c(C(O)C2C=CC3C(=O)N(c4ccccc4)C(=O)C3N2Nc2ccccc2F)c(C)c1 (stereo not given) -1.56
CC[C@@H]1O[Si](C(C)C)(C(C)C)c2c1cc(-c1cc(C)c(OC)c(C)c1)nc2-c1ccc(Oc2ccccc2)cc1 -0.109
O[C@@H](Cc1ccccc1)[C@@H](/C=C/C1CC1)N(CC#Cc1ccccc1)Cc1ccccc1Br 0.241
COC(=O)C/C=C/C[C@]1(O)C(=O)N(C)c2ccccc21 2.8
C=CC[C@@]1(C(=O)NCCCOC)N=C(c2ccc(OCCCO)cc2)O[C@@H]1c1ccccc1N=[N+]=[N-] 1.37
COC(=O)[C@@H]1N=C(c2ccc(OCCCO)cc2)O[C@@H]1C 0.608
CCCC=C(CCC)[C@@H](NC(=O)c1cccs1)c1ccc(C(=O)OC)cc1 -1.24
COc1cc(NN2C(C(O)c3cc(OC)c(OC)c(OC)c3)C=CC3C(=O)N(C)C(=O)C32)cc(OC)c1OC (stereo not given) -1.12
COc1cc(OC)c(C(O)C2C=CC3C(=O)N(Cc4ccccc4)C(=O)C3N2n2cnnc2)cc1Br (stereo not given) -1.21
C=CCC(OC(C)=O)[C@@H]1[C@@H](N(Cc2cc3ccccc3o2)C(=O)Cc2ccc(F)cc2)c2cc(OCCCO)ccc2N1C(=O)Cc1ccc2ccccc2c1 (stereo not given in full) -1.06
COc1ccc(CCNC(=O)[C@@H]2c3ccccc3C(=O)N(C3CCCCC3)[C@H]2c2ccc(CO)cc2)cc1 -0.71
C[N+](C)(C)CCCC[C@@H]1NC(=O)[C@@H]2C[C@H](C(=O)NCCCCCCN)[C@H](c3cccc(OCCO)c3)N2C1=O 0.0598
O=C1C2C=CC(C(O)C3CC=CCC3)N(Nc3ccccc3)C2C(=O)N1c1ccccc1 (stereo not given) -1.5
O=C1C2C=CC(C(O)c3ccco3)N(Nc3ccccc3F)C2C(=O)N1c1ccccc1 (stereo not given) -1.72
COC(=O)c1c(CC[C@@H](CO)NC(=O)N2CCC[C@H]2Cn2cc(C3(O)CCCCC3)nn2)oc(C(C)=O)c1C(=O)OC -0.955
C=C(/C(=C/C[C@H](OC(=O)c1ccncc1)c1ccc(CO)o1)c1cnc2ccccc2c1)C(C)C -0.833
COCC(=C=CC[C@H](O)c1ccccc1OCCO)C[C@H](O)c1ccccn1 0.769
CC(C)c1ccc(NN2C(C(O)c3ccc(F)cc3)C=CC3C(=O)N(c4ccccc4)C(=O)C32)cc1 (stereo not given) -0.601
CO[C@H]1O[C@H](CO)[C@@H](OC(=O)Nc2ccc3c(c2)OCO3)[C@H](OC(=O)Nc2ccc3c(c2)OCO3)[C@@H]1OC(=O)Nc1ccc2c(c1)OCO2 -0.53
CCCNC(=O)[C@@H]1c2ccccc2C(=O)N(Cc2ccc(OC(F)(F)F)cc2)[C@H]1c1ccc(CO)cc1 0.52
CCOC(=O)C[C@H]1[C@H](OC(=O)c2cc3ccccc3oc2=O)[C@@H](NC(=O)c2ccccc2)c2cc(OCCCO)ccc2N1C(=O)c1ccccc1 0.0768
CCCNC(=O)[C@@]1(C)c2ccccc2C(=O)N(c2ccc(C)cn2)[C@H]1c1ccc(CO)cc1 -0.819
CC(C)C(O)C1C=CC2C(=O)N(c3ccccc3)C(=O)C2N1Nc1ccccc1 (stereo not given) -0.471
CCCCC(CC)C(O)C1C=CC2C(=O)N(c3ccccc3)C(=O)C2N1Nc1ccc(C#N)cc1 (stereo not given) 0.344
COc1ccc(CCNC(=O)[C@@]2(Cc3ccccc3I)c3ccccc3C(=O)N(C3CCCCC3)[C@H]2c2ccc(CO)cc2)cc1 0.535
[N-]=[N+]=Nc1ccccc1C[C@@]1(C(N)=O)N=C(c2ccc(OCCCO)cc2)O[C@@H]1c1ccccc1N=[N+]=[N-] 0.587
